HT1080 IDH1KD tx: qHTS for induction of synthetic lethality in tumor cells producing 2HG: qHTS for the HT-1080-IDH1KD cell line; actives 2% (n = 360,000); HT-1080 IDH1 knockdown viability, ATP luminescence, 48 h; AID 686971, 2013; Potency, µM (doses to about 46.1 µM), inactives show at the top dose activity, negative = toxicity, actives largely listed as cytotoxic;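 further: 0% = DMSO wells and -100% = cell-free medium wells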
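Using the IDH1-knockdown HT-1080 line run in the same batch and compound series as the NT line, viability after 48 h at 37 °C was determined by CellTiter-Glo luminescence and expressed as % activity.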
HT1080-NT tox: qHTS for induction of synthetic lethality in tumor cells producing 2HG: qHTS for the HT-1080-NT fibrosarcoma cell line | HT-1080-NT fibrosarcoma viability, CellTiter-Glo ATP luminescence, 48 h | Potency, µM (top dose mostly 46.1 µM), without a hit: top-dose activity, negative = less viability, usual class: cytotoxic | actives 1.6% (n = 360,000);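 further: NT is the 2HG producing partner of a matched IDH1 knockdown line; 0% = DMSO-treated cells and -100% = media-only wells without cells; nearly all actives have a fitted effect of over 55% in size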
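Toxicity toward the 2HG-producing NT line was scored as %Activity, normalised to DMSO and no-cell wells, from CellTiter-Glo luminescence after 48 hours' treatment.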
KB-3-1 cytotox: qHTS assay for MDR1-selective chemotherapeutics: Primary screen using the parental adenocarcinoma cell KB-3-1; actives 1.4% (n = 400,000); KB-3-1 viability, CellTiter-Glo ATP luminescence, 72 h; Potency, µM (series often up to 46.1 µM), usual class: cytotoxic; further: nearly all actives have a fitted effect of over 60% in size
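KB-3-1 cells, DMEM (no phenol red) + 10% FBS; compound by pin transfer, 72 h, 37 °C. Readout: CellTiter-Glo luminescence after 10 min. Data normalized, curve-fitted.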
DT40 TDP1 CPT: qHTS for Inhibitors of human tyrosyl-DNA phosphodiesterase 1 (TDP1): qHTS in cells in presence of CPT. AID 686979, 2013. chicken DT40 Tdp1-/-;hTDP1 cells + 20 nM CPT, ATP luminescence, 48 h. Potency, µM (highest dose often 46.2 µM), for inactives: at the top dose activity change, negative = growth inhibition, usual class: inhibitors. actives 12% (n = 420,000); further: nearly all actives have a fitted effect of over 55% in size
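Chicken DT40 Tdp1-/- cells stably complemented with human TDP1 were seeded at 400 cells/well in medium containing 20 nM camptothecin, exposed to pin-transferred compounds, and grown at 37 °C for at least 48 hr. Viability was read as ATP luminescence.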
KB-V1 MDR tox: qHTS assay for MDR1-selective chemotherapeutics: Primary screen using the drug-selected MDR subline cells KB-V1 | actives 3.4% (n = 400,000) | Potency, µM (titrated, usually from 46.1 µM), usual class: cytotoxic | KB-V1 MDR cells viability, CellTiter-Glo, 72 h; further: nearly all actives have a fitted effect of over 60% in size
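Drug-selected KB-V1 cells, grown in DMEM lacking phenol red with 10% FBS, receive compound titrations; after three days at 37 degrees C, surviving cell ATP is quantified by CellTiter-Glo luminescence and responses normalized and curve-fitted.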
DT40 TDP1 no CPT: qHTS for Inhibitors of human tyrosyl-DNA phosphodiesterase 1 (TDP1): qHTS in cells in absence of CPT | DT40 Tdp1-/- hTDP1 cells, no CPT, ATP luminescence, 48 h | AID 686978, 2013 | Potency, µM (doses to about 46.2 µM), for the others: top-dose activity change, negative = growth inhibition, usual class: inhibitors | actives 15% (n = 420,000); further: nearly all actives have a fitted effect of over 55% in size
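Seeded 400 DT40-hTDP1 cells/well (vehicle DMSO, no 20 nM CPT); pinned compounds; ≥48 hr at 37 °C; CellTiter-Glo luminescence as viability measure.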
Active calls of the source: *; i = inactive; ? = inconclusive; nt = not tested or not shown; [ ] = remark or other dose. Hits are enriched below; roughly 19% of the tested compounds scored in any of these assays. The call rests on the fitted dose curve; in most records, active means well fitted curve in the direction sought with a large enough effect; inconclusive means small, poorly fitted or top-dose-only effect, or another doubt; inactive means no such curve, though single readings can be large; an effect the other way counts as inactive or inconclusive. Unless noted, on the % scale 0 is the no-effect control and ±100 the full control effect; potency means the concentration at half of the fitted maximal effect.

SMILES	HT1080 IDH1KD tx	HT1080-NT tox	KB-3-1 cytotox	DT40 TDP1 CPT	KB-V1 MDR tox	DT40 TDP1 no CPT
O=C(c1cccc([N+](=O)[O-])c1)N1c2ncnn2C2(CCCCC2)[C@@H]2CCCC[C@@H]21	nt	nt	i	?	i	8.2µM*
CCOC(=O)CSc1nc2ccc(N3CCOCC3)cc2c(=O)n1Cc1ccccc1	1%	10%	i	?	?	-58%
Cn1c(=NC(=O)C2=NNC(=O)CC2)sc2ccccc21	28%	22%	3.3µM*	0%	1.5µM*	-9%
Cc1nn(C)c2c1c(-c1ccccc1)cc(=O)n2Cc1ccc(F)cc1	nt	nt	i	16µM*	i	?
CC(C)(C)NC(=O)C(c1ccc(C(F)(F)F)cc1)n1c(=O)c(-c2ccco2)nc2ccccc21 (configuration not stated)	?	-30%	i	16µM*	?	18µM*
CON(C)c1nc(OCCNC(=O)COc2ccc(Cl)cc2C)nc(N(C)C)n1	-13%	-2%	i	8.2µM*	i	8.2µM*
CC(C)(C)c1ccc(Oc2ccc(NC(=O)c3ccco3)cn2)cc1	7.3µM*	18µM*	i	1.8µM*	?	1.6µM*
CCOc1cc2[nH]c(=O)n(CCCN3CCN(c4ccc(OC)cc4)CC3)c(=O)c2cc1OCC	1%	-1%	i	?	i	?
COC(=O)N/N=C/c1cn(Cc2ccc(F)cc2)c2ccccc12	-14%	-5%	i	-28%	i	?
CCC(=O)O[C@H](CC(=O)O)C[N+](C)(C)C	nt	nt	nt	-3%	nt	-8%
CCn1c(COc2ccccc2)nc2ccccc21	-6%	-6%	i	-9%	i	-25%
C=CCn1c(SCC(=O)c2[nH]c(C)c(C(C)=O)c2C)nnc1-c1ccncc1	2%[9.24 µM]	3%	i	?	i	26µM*
CCOC(=O)c1c(CSC(=N)N)n(-c2ccc(Br)cc2)c2cc(Br)c(OC(C)=O)cc12	-7%	13%	i	?	i	23µM*
CC1(C)CC(=O)C=C(c2ccc(-c3cccc4c3sc3ccccc34)cc2)C1=O	-20%	-13%	i	?	i	18µM*
CCCN1C(=O)SC(CC(=O)Nc2ccccc2C)C1=O (configuration not stated)	0%	-2%	i	?	?	?
CCCN1C(=O)c2[nH]nc(-c3ccccc3O)c2C1c1cccc(OCc2ccccc2)c1 (configuration not stated)	nt	nt	?	21µM*	?	9.2µM*
O=C(c1ccc(C(F)(F)F)cc1)N1CCC(=O)N(C(COCc2ccc(C(F)(F)F)cc2)Cc2ccccc2)CC1 (configuration not stated)	-24%	?	?	?	i	18µM*
CN(C)/C=C(\C#N)C(=O)N/N=C(\CC(=O)C(F)(F)F)c1ccco1	16%	2%	i	12%	i	6%
COc1ccc(Nc2nc(NCc3ccco3)nc(N)c2[N+](=O)[O-])cc1	7%	0%	i	11%	i	-15%
Cc1cnc(-n2ncc(C(=O)N(C)CC3COCCO3)c2C2CC2)nc1-c1cccs1 (configuration not stated)	nt	nt	nt	-15%[9.04 µM]	nt	-7%
COc1ccc(-c2csc(C(C)(O)c3ccc(OC)cc3)n2)cc1 (configuration not stated)	?	-23%	i	15µM*	i	?
O=C(COc1ccccc1Cl)NC(=S)Nc1cccc(NC(=O)c2ccccc2Cl)c1	0%	-10%	i	-10%	i	-20%
CCOC(=O)c1scc(-c2ccc(C)cc2)c1S(=O)(=O)Nc1cc(Cl)ccc1OC	nt	nt	i	5.8µM*	i	3.3µM*
Brc1ccc(-c2cnco2)cc1	10%	13%	i	-2%	i	-9%
O=C(CCNC(=O)C1CCN(S(=O)(=O)c2ccc(F)cc2)CC1)NCc1ccc(Cl)cc1	0%	-8%	i	-8%	i	-17%
SMILES	HT1080 IDH1KD tx	HT1080-NT tox	KB-3-1 cytotox	DT40 TDP1 CPT	KB-V1 MDR tox	DT40 TDP1 no CPT
C=CC[C@@H](CC(=O)N(CCO)Cc1ccccc1)C(=O)N[C@H](COC(=O)[C@@H](CC=C)Cc1ccc(F)cc1)c1ccccc1	-22%	-26%	?	15µM*	?	13µM*
COc1ccc(C(C#N)=C2C=C(Cl)C(=NO)C=C2Cl)cc1	-10%	-16%	?	3.3µM*	i	2.6µM*
Cc1ccsc1C(=O)N(C)CC(=O)Nc1ccccc1Br	12%	2%	i	-2%	i	-16%
O=C(C[C@H]1C[C@H](C(=O)N2CCCCC2)[C@@]2(CCc3ccccc3)c3[nH]c4cc(-c5ccco5)ccc4c3CCN2C1=O)NCCC1=CCCCC1	-3%	0%	i	?	i	18µM*
COc1ccc(/C=N/n2c(N)nc(-c3ccccc3)c2-c2ccccc2)cc1	-15%	-9%	i	26µM*	i	16µM*
Cc1ccc(N(C)C(=O)CC(C)S(=O)(=O)c2ccc3c(c2)NC(=O)CO3)cc1 (configuration not stated)	1%	-1%	i	-7%	i	?
CCCn1nc(C(=O)N2CC(=O)Nc3ccccc32)c2ccccc2c1=O	?	?	8.2µM*	21µM*	21µM*	15µM*
COc1nc(-c2ccc(Cl)cc2Cl)nc2ccccc12	15%	5%	i	?	i	?
O=C1CC2(CCCCC2)Oc2ccc(Cl)cc21	-3%	1%	i	-3%	i	-13%
Cc1ccc(CNC(=O)NC2COc3ccccc3C2)cc1 (configuration not stated)	nt	nt	i	-10%	i	-22%
Cc1ccc(C2(c3ccc(C)cc3)CC2C(=O)NC(C)C)cc1 (configuration not stated)	-29%	?	?	-4%	?	?
COc1cccc(C(C)(O)c2nc(-c3ccccc3)cs2)c1 (configuration not stated)	?	?	?	16µM*	?	18µM*
